Data reported in PubChem BioAssay AID1159580 (chemical genetic matrix, 2015).
Among all 5,500 compounds or so, about 2,000 (36%) were called active. About 18% were inconclusive and are not listed. Rule as the data show it: active = normalized growth mostly below about 0.91 (no sharp cut-off); inconclusive = no clear call, values can overlap the other calls; inactive = mostly above about 0.92. The list shows a part of the results.

Test: chemical genetic growth profiling, strain panel (AID 1159580);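 also: tested at 20 µM; growth read once vehicle control cultures reached saturation at 30 °C; 1 = growth at the plate median or of vehicle wells; lower values mean less growth of the strain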
Conditions: S. cerevisiae deletion strains, growth OD

Measured: normalized growth

O=c1c(O)c(-c2ccc(O)cc2)oc2ccccc12
active: locus YAL021C, strain ccr4, active compounds read low 0.576 | locus YAL026C, strain drs2, active compounds read low 0.707 | locus YAL030W, strain snc1, active compounds read low 0.809 | locus YBL061C, strain skt5, active compounds read low 0.714 | locus YBR009C, strain hhf1, active compounds read low 0.7 | locus YBR023C, strain chs3, active compounds read low 0.643 | locus YBR231C, strain swc5, active compounds read low 0.794 | locus YBR279W, strain paf1, active compounds read low 0.749 | locus YCL011C, strain gbp2, active compounds read low 0.762 | locus YCL016C, strain dcc1, active compounds read low 0.849 | locus YCL061C, strain MRC1, active compounds read low 0.904 | locus YCL069W, strain vba3, active compounds read low 0.816 | locus YDR069C, strain doa4, active compounds read low 0.56 | locus YDR137W, strain rgp1, active compounds read low 0.397 | locus YDR159W, strain sac3, active compounds read low 0.792 | locus YDR195W, strain ref2 1.34 [resistant] | locus YDR297W, strain sur2, active compounds read low 0.82 | locus YDR334W, strain swr1, active compounds read low 0.831 | locus YDR335W, strain msn5, active compounds read low 0.789 | locus YDR392W, strain spt3, active compounds read low 0.284 | locus YEL003W, strain gim4, active compounds read low 0.79 | locus YEL037C, strain rad23, active compounds read low 0.853 | locus YEL061C, strain CIN8 (second series), active compounds read low 0.885 | locus YER015W, strain faa2, active compounds read low 0.615 | locus YER016W, strain bim1, active compounds read low 0.863 | locus YER111C, strain swi4, active compounds read low 0.745 | locus YER155C, strain BEM2 (second series), active compounds read low 0.489 | locus YFR010W, strain ubp6, active compounds read low 0.84 | locus YGL173C, strain kem1, active compounds read low 0.499 | locus YGL240W, strain doc1, active compounds read low 0.855 | locus YGL253W, strain hxk2, active compounds read low 0.63 | locus YHR013C, strain ard1, active compounds read low 0.506 | locus YHR027C, strain rpn1, active compounds read low 0.546 | locus YHR030C, strain SLT2, active compounds read low 0.847 | locus YHR142W, strain chs7, active compounds read low 0.495 | locus YJL095W, strain BCK1 (second series), active compounds read low 0.731 | locus YJL095W, strain BCK1, active compounds read low 0.833 | locus YJL129C, strain trk1, active compounds read low 0.717 | locus YJL164C, strain tpk1, active compounds read low 0.564 | locus YJL166W, strain qcr8, active compounds read low 0.538 | locus YJL187C, strain SWE1, active compounds read low 0.725 | locus YKL160W, strain elf1, active compounds read low 0.713 | locus YLL001W, strain dnm1, active compounds read low 0.777 | locus YLL026W, active compounds read low 0.809 | locus YLL041C, strain sdh2, active compounds read low 0.91 | locus YLR027C, strain aat2, active compounds read low 0.695 | locus YLR113W, strain HOG1, active compounds read low 0.719 | locus YLR221C, strain rsa3, active compounds read low 0.697 | locus YLR258W, strain gsy2, active compounds read low 0.766 | locus YLR262C, strain YPT6 (second series), active compounds read low 0.369 | locus YLR320W, strain mms22, active compounds read low 0.426 | locus YLR342W, strain FKS1, active compounds read low 0.757 | locus YLR370C, strain arc18, active compounds read low 0.781 | locus YLR384C, strain iki3, active compounds read low 0.905 | locus YML120C, strain ndi1, active compounds read low 0.669 | locus YMR058W, strain fet3, active compounds read low 0.179 | locus YMR205C, strain PFK2, active compounds read low 0.56 | locus YMR231W, strain pep5, active compounds read low 0.545 | locus YNL071W, strain lat1, active compounds read low 0.471 | locus YNL209W, strain ssb2, active compounds read low 0.458 | locus YNL248C, strain rpa49, active compounds read low 0.837 | locus YOR001W, strain rrp6, active compounds read low 0.695 | locus YOR070C, strain gyp1, active compounds read low 0.666 | locus YOR080W, strain dia2, active compounds read low 0.861 | locus YOR083W, strain WHI5, active compounds read low 0.664 | locus YOR106W, strain vam3, active compounds read low 0.319 | locus YOR231W, strain MKK1, active compounds read low 0.847 | locus YOR265W, strain rbl2, active compounds read low 0.816 | locus YOR270C, strain vph1, active compounds read low 0.328 | locus YOR290C, strain snf2, active compounds read low 0.641 | locus YPL051W, strain arl3, active compounds read low 0.441 | locus YPL078C, strain atp4, active compounds read low 0.651 | locus YPL106C, strain sse1, active compounds read low 0.843 | locus YPL240C, strain hsp82, active compounds read low 0.869 | locus YPL256C, strain CLN2, active compounds read low 0.816
inactive: locus YBR171W, strain sec66, active compounds read low 0.903 | locus YCR088W, strain abp1, active compounds read low 0.962 | locus YDL005C, strain med2, active compounds read low 0.965 | locus YDL040C, strain nat1, active compounds read low 0.934 | locus YDR001C, strain nth1, active compounds read low 0.936 | locus YGL167C, strain pmr1, active compounds read low 0.921 | locus YGL227W, strain vid30, active compounds read low 0.962 | locus YHR079C, strain IRE1, active compounds read low 0.855 | locus YJL092W, strain hpr5, active compounds read low 0.922 | locus YJL115W, strain asf1, active compounds read low 0.971 | locus YJL154C, strain vps35, active compounds read low 0.931 | locus YJR066W, strain TOR1, active compounds read low 0.842 | locus YKR026C, strain gcn3, active compounds read low 0.945 | locus YKR091W, strain srl3, active compounds read low 0.937 | locus YLR357W, strain rsc2, active compounds read low 0.9 | locus YMR125W, strain sto1, active compounds read low 0.972 | locus YMR129W, active compounds read low 0.932 | locus YNL183C, strain NPR1, active compounds read low 0.838 | locus YNL322C, strain KRE1 (second series), active compounds read low 0.909 | locus YNR049C, strain mso1, active compounds read low 0.919
